Experimental data as given in PubChem BioAssay AID1159580 (chemical genetic matrix, 2015).
Several values for one entry are separate records, joined by “and”; a condition that tells them apart may be missing. Equal entries are not always repeated. Out of some 5,500 compounds screened, about 2,000 (36%) were called active. Not shown: some 18% with an inconclusive outcome. Cut-off read from the data, not from the text of the source: active = normalized growth mostly below about 0.91 (no sharp cut-off); inconclusive = no clear call, values can overlap the other calls; inactive = mostly above about 0.92. This is one part of the list.

Assay: chemical genetic growth profiling, strain panel (AID 1159580);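 note: tested at 20 µM; growth read once vehicle control cultures reached saturation at 30 °C; 1 = growth at the plate median or of vehicle wells; lower values mean less growth of the strain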
Conditions: growth OD

Measured: normalized growth

C/C=C(/C)C(=O)O[C@H]1CC[C@@]2(C)[C@@H]3CC[C@H]4[C@]5(O)C[C@H](O)[C@@]6(O)[C@@H](CN7C[C@@H](C)CC[C@H]7[C@@]6(C)O)[C@]5(O)C[C@@]42O[C@]13O
inactive: S. cerevisiae deletion strains, locus YBR021W, strain FUR4, active compounds read low 1 | S. cerevisiae deletion strains, locus YBR229C, strain ROT2, active compounds read low 1.01 | S. cerevisiae deletion strains, locus YCL029C, strain bik1, active compounds read low 0.988 | S. cerevisiae deletion strains, locus YDL035C, strain GPR1, active compounds read low 0.991 | S. cerevisiae deletion strains, locus YDL074C, strain BRE1, active compounds read low 0.981 | S. cerevisiae deletion strains, locus YDL101C, strain DUN1, active compounds read low 1.02 | S. cerevisiae deletion strains, locus YDL185W, strain tfp1, active compounds read low 0.966 | S. cerevisiae deletion strains, locus YDL192W, strain arf1, active compounds read low 0.966 | S. cerevisiae deletion strains, locus YDR101C, strain arx1, active compounds read low 0.981 | S. cerevisiae deletion strains, locus YDR162C, strain NBP2, active compounds read low 1.05 | S. cerevisiae deletion strains, locus YDR318W, strain mcm21, active compounds read low 0.987 | S. cerevisiae deletion strains, locus YDR388W, active compounds read low 0.98 | S. cerevisiae deletion strains, locus YDR502C, strain sam2, active compounds read low 0.988 | S. cerevisiae deletion strains, locus YEL061C, strain CIN8, active compounds read low 1 | S. cerevisiae deletion strains, locus YER110C, active compounds read low 0.964 | S. cerevisiae deletion strains, locus YER155C, strain BEM2, active compounds read low 1 | S. cerevisiae deletion strains, locus YER167W, strain BCK2, active compounds read low 0.995 | S. cerevisiae deletion strains, locus YGL078C, strain dbp3, active compounds read low 0.993 | S. cerevisiae deletion strains, locus YGL086W, strain mad1, active compounds read low 0.975 | S. cerevisiae deletion strains, locus YGL248W, strain PDE1, active compounds read low 1.03 | S. cerevisiae deletion strains, locus YGR078C, strain PAC10, active compounds read low 1.05 | S. cerevisiae deletion strains, locus YGR135W, strain pre9, active compounds read low 0.993 | S. cerevisiae deletion strains, locus YGR252W, strain gcn5, active compounds read low 1.11 | S. cerevisiae deletion strains, locus YHR030C, strain SLT2, active compounds read low 0.988 and 0.996 | S. cerevisiae deletion strains, locus YHR079C, strain IRE1 (second series), active compounds read low 0.969 | S. cerevisiae deletion strains, locus YHR079C, strain IRE1, active compounds read low 0.969 | S. cerevisiae deletion strains, locus YHR094C, strain hxt1, active compounds read low 0.981 | S. cerevisiae deletion strains, locus YHR129C, strain ARP1, active compounds read low 0.996 | S. cerevisiae deletion strains, locus YHR200W, strain rpn10, active compounds read low 0.964 | S. cerevisiae deletion strains, locus YIL066C, strain RNR3, active compounds read low 1.01 | S. cerevisiae deletion strains, locus YIL073C, strain SPO22, active compounds read low 0.949 | S. cerevisiae deletion strains, locus YIL125W, strain kgd1, active compounds read low 1 | S. cerevisiae deletion strains, locus YIR030C, strain dcg1, active compounds read low 0.977 | S. cerevisiae deletion strains, locus YJL095W, strain BCK1, active compounds read low 1.05 and 0.999 | S. cerevisiae deletion strains, locus YJL134W, strain LCB3, active compounds read low 0.996 | S. cerevisiae deletion strains, locus YJL168C, strain set2, active compounds read low 0.982 | S. cerevisiae deletion strains, locus YJL187C, strain SWE1 (second series), active compounds read low 1.07 | S. cerevisiae deletion strains, locus YJR043C, strain POL32, active compounds read low 1.02 | S. cerevisiae deletion strains, locus YJR066W, strain TOR1, active compounds read low 0.928 | S. cerevisiae deletion strains, locus YKL009W, strain mrt4, active compounds read low 0.948 | S. cerevisiae deletion strains, locus YKL068W, active compounds read low 0.987 | S. cerevisiae deletion strains, locus YKL085W, strain MDH1 (second series), active compounds read low 0.979 | S. cerevisiae deletion strains, locus YKL085W, strain MDH1, active compounds read low 0.979 | S. cerevisiae deletion strains, locus YKR001C, strain vps1, active compounds read low 0.965 | S. cerevisiae deletion strains, locus YLR039C, strain RIC1, active compounds read low 0.908 | S. cerevisiae deletion strains, locus YLR058C, strain SHM2, active compounds read low 1.01 | S. cerevisiae deletion strains, locus YLR102C, strain apc9, active compounds read low 0.975 | S. cerevisiae deletion strains, locus YLR113W, strain HOG1, active compounds read low 0.995 | S. cerevisiae deletion strains, locus YLR262C, strain YPT6, active compounds read low 0.934 | S. cerevisiae deletion strains, locus YLR268W, strain sec22, active compounds read low 0.97 | S. cerevisiae deletion strains, locus YLR330W, strain CHS5, active compounds read low 0.986 | S. cerevisiae deletion strains, locus YLR342W, strain FKS1 (second series), active compounds read low 1.05 | S. cerevisiae deletion strains, locus YLR371W, strain rom2, active compounds read low 0.982 | S. cerevisiae deletion strains, locus YLR418C, strain cdc73, active compounds read low 0.988 | S. cerevisiae deletion strains, locus YML016C, strain PPZ1, active compounds read low 1 | S. cerevisiae deletion strains, locus YML032C, strain rad52, active compounds read low 1 | S. cerevisiae deletion strains, locus YML124C, strain tub3, active compounds read low 0.984 | S. cerevisiae deletion strains, locus YMR078C, strain ctf18, active compounds read low 0.958 | S. cerevisiae deletion strains, locus YMR223W, strain ubp8, active compounds read low 1 | S. cerevisiae deletion strains, locus YMR263W, strain SAP30, active compounds read low 1.01 | S. cerevisiae deletion strains, locus YMR307W, strain GAS1, active compounds read low 1.15 | S. cerevisiae deletion strains, locus YNL067W, strain RPL9B, active compounds read low 1.03 | S. cerevisiae deletion strains, locus YNL183C, strain NPR1, active compounds read low 0.974 | S. cerevisiae deletion strains, locus YNL233W, strain BNI4, active compounds read low 1.03 | S. cerevisiae deletion strains, locus YNL250W, strain rad50, active compounds read low 0.962 | S. cerevisiae deletion strains, locus YNL271C, strain bni1, active compounds read low 0.994 | S. cerevisiae deletion strains, locus YNL298W, strain CLA4, active compounds read low 0.993 | S. cerevisiae deletion strains, locus YNL307C, strain MCK1, active compounds read low 0.995 | S. cerevisiae deletion strains, locus YNR052C, strain pop2, active compounds read low 1.01 | S. cerevisiae deletion strains, locus YOL012C, strain htz1 0.767 | S. cerevisiae deletion strains, locus YOL147C, strain pex11, active compounds read low 0.991 | S. cerevisiae deletion strains, locus YOR061W, strain CKA2, active compounds read low 1 | S. cerevisiae deletion strains, locus YOR069W, strain VPS5, active compounds read low 0.997 | S. cerevisiae deletion strains, locus YOR136W, strain idh2, active compounds read low 0.981 | S. cerevisiae deletion strains, locus YOR144C, strain elg1, active compounds read low 1.01 | S. cerevisiae deletion strains, locus YOR184W, strain ser1, active compounds read low 0.993 | S. cerevisiae deletion strains, locus YOR231W, strain MKK1, active compounds read low 1.01 | S. cerevisiae deletion strains, locus YOR316C, strain cot1, active compounds read low 0.98 | S. cerevisiae deletion strains, locus YPL256C, strain CLN2, active compounds read low 0.983 | S. cerevisiae deletion strains, locus YPR119W, strain clb2, active compounds read low 0.963 | S. cerevisiae deletion strains, locus YPR141C, strain kar3, active compounds read low 0.981 | S. cerevisiae deletion strains, locus YPR163C, strain tif3, active compounds read low 0.977 | S. cerevisiae deletion strains, locus YPR167C, strain met16, active compounds read low 0.957 | S. cerevisiae deletion strains, strain wtn01, active compounds read low 0.977 | S. cerevisiae strains, strain wild type, active compounds read low 1.01
